# Rows were chosen to be rich in hits. Some 31% of all compounds tested hit in one or more screens of this group.
# CYP2C9 act: human CYP2C9 activators, primary screen, biochemical, luminescence. activation factor at 5 µM. recombinant CYP2C9, luciferin-H conversion; stronger effect = higher value; factor 1 = untreated enzyme, 0 = blocked. Cytochrome P450 2C9 (Homo sapiens), P11712. 96,000 compounds, 1.4% hits. AID 1024, 2008;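 active means activation factor of 2 or more for CYP2C9 at a 5 µM dose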;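 further: 0 = sulfaphenazole-blocked wells and 1 = vehicle-only wells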
# Target sequence (P11712 whole entry, looked up): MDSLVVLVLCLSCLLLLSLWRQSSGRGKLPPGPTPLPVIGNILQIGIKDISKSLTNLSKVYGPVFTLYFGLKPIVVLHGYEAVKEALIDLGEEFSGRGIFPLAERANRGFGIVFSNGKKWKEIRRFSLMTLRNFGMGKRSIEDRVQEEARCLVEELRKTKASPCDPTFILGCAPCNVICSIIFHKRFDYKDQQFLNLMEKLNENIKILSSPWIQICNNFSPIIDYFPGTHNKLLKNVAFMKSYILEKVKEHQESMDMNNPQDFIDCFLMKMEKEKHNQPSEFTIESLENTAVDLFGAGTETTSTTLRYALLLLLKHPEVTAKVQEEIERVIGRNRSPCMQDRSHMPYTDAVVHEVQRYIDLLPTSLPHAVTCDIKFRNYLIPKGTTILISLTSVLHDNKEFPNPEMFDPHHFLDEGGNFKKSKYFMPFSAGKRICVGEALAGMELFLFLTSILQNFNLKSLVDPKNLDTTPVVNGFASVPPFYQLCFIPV
# CYP2C9 inhib: blockers of cytochrome P450 2C9 activity – biochemical, luminescence, ADME assay, primary screen | P11712 | inhibition, % at 5 µM | CYP2C9 Supersomes, luciferin-H conversion | 96,000 compounds, 20% hits;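 active means blocking of liver enzyme CYP2C9 beyond about 50% at 5 µM, limit read from the data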
# CYP2C19 activ: human CYP2C19 activators, primary screen, biochemical, luminescence. recombinant CYP2C19, luciferin-H EGE luminescence; stronger effect = higher value; 0 = fully inhibited enzyme, 1 = untreated enzyme. activation factor at 5 µM. 96,000 tested, under 10 active. AID 1025, 2008;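 active means activation factor of at least 2 at 5 µM in the primary screen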;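 further: 0 = wells with 2.5 mM tranylcypromine and 1 = vehicle-only wells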
# CYP2C19 inhib: blockers of cytochrome P450 2C19 activity – biochemical, luminescence, ADME assay, primary screen | P33261 | CYP2C19 Supersomes, luciferin-H EGE luminescence, 30 min | inhibition, % at 5 µM | 96,000 compounds, 21% hits;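 active means CYP2C19 inhibition above a set limit at 5 µM in the primary screen, cut at about 50% in these data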;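 further: plate controls were negative control wells for no effect and 2.5 mM tranylcypromine positive control for full effect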
# * marks the source's active call; other numbers are inactive results.
SMILES,CYP2C9 act,CYP2C9 inhib,CYP2C19 activ,CYP2C19 inhib
CC(C)Cn1c2nc3ccccc3nc2c2c(=O)n(CCN3CCOCC3)cnc21,0.7,26,0.9,8
Nc1ccccc1C(=O)Nc1cccc(C(=O)O)c1,0.9,14,0.4,59*
CCCCOc1ccc(-c2nnn(CCC(=O)N3CCOCC3)n2)cc1,0.9,9,0.7,26
CC(C)CCNC(=O)Cn1c(=O)oc2cc(S(=O)(=O)N3CCc4ccccc43)ccc21,0.2,83*,0.7,34
CSc1nc(N)nc(SCC(=O)OC(C)C)c1C#N,0.4,57*,0.9,11
CCOC(=O)N1CCN(C(=O)c2ccc3nc(SCc4ccc(F)cc4)n(C)c3c2)CC1,0.3,65*,0.5,49
C/C(=N\NC(=O)c1nn(C)cc1Br)c1cccc(NC(=O)C2CCCC2)c1,1.6,-62,0.7,28
CC(=O)Nc1ccc(NC2=Nc3ccccc3N3C2=Nc2c(c(C)nn2-c2ccccc2)C3c2ccccc2)cc1 (stereo unspecified),0.6,42,0.8,19
CCN1C(=O)c2cccc3c(S(=O)(=O)NCCCN4CCOCC4)ccc1c23,0.5,46,0.5,54*
CCOC(=O)C(C)CC(C)C(=O)N1CCOCCOCCN(C(=O)C(C)CC(C)C(=O)OCC)CCOCC1 (stereo unspecified),0.9,8,0.9,10
c1coc(-c2nn3c(-c4ccco4)nnc3s2)c1,0.9,15,0.6,41
O=C(CN(Cc1ccccc1)S(=O)(=O)c1ccc(F)cc1)NCCC1=CCCCC1,0.5,46,0.8,19
COc1ccc(CCNc2oc(Cc3cccc4ccccc34)nc2C#N)cc1OC,0.4,57*,0.5,49
COc1ccc(CNc2oc(-c3ccccc3)nc2C#N)cc1,0.2,84*,0.7,27
COc1ccc(C)cc1NS(=O)(=O)c1cccc2nonc12,0.9,15,0.1,92*
COc1cc(CNCCc2ccc(S(N)(=O)=O)cc2)ccc1OCC(=O)NC1CCCCC1,0.9,8,0.9,13
Cc1cc(C)c2c(=O)[nH]c(SCC(=O)c3ccc(C(C)C)cc3)nc2n1,0.5,51*,0.9,15
COc1ccc(S(=O)(=O)Nc2ccc(CC#N)cc2)cc1,0.2,85*,0,100*
COn1c(SCC(=O)N(C)C)nc2ccccc2c1=O,1.1,-12,0.9,13
O=C(Nc1cc(C(F)(F)F)ccc1N1CCCC1)c1cccnc1,0.6,43,0.6,43
CC(C)C(OC(=O)c1cc2occc2n1C)C(=O)NCc1ccc2c(c1)OCO2 (stereo unspecified),0.1,85*,0.3,74*
O=C(CSc1nccn1-c1ccccc1)c1ccc(Cl)cc1,0.6,36,0.3,74*
Cc1cccc(NCc2nc(SCC(N)=O)n[nH]2)c1,1,3,0.7,30
CC1=N/C(=C\c2ccc([N+](=O)[O-])cc2)C(=O)N1c1ccc(Br)c(C)c1,0.7,30,0.8,18
CC(NC(=O)CSc1nnc(CC(=O)Nc2ccc(Cl)c(Cl)c2)n1C)c1ccccc1 (stereo unspecified),0.7,35,0.6,36
SMILES,CYP2C9 act,CYP2C9 inhib,CYP2C19 activ,CYP2C19 inhib
CCN(CC)S(=O)(=O)c1cccc(NC(=O)COC(=O)c2cc(C)oc2C)c1,0,96*,0.4,64*
Cc1cc(-c2ccccc2)nc(N(C)NC(=O)c2c(F)cccc2F)c1S(C)(=O)=O,0.3,69*,0.5,51*
COc1ccc(CCNC(=O)C2CCCN(S(=O)(=O)c3cnc[nH]3)C2)cc1OC (stereo unspecified),0.3,71*,0.3,73*
O=C(c1ccc(COc2c(F)c(F)cc(F)c2F)o1)N1CCN(c2ccc(Cl)cc2)CC1,0.6,39,0.8,18
Cc1occc(=O)c1OC(=O)Nc1ccccc1,1.1,-13,1.1,-15
COc1ccccc1-c1nc(C#N)c(N2CCc3ccccc3C2)o1,0.3,75*,0.2,84*
O=C1NN(c2ccccc2)C(=O)/C1=C\c1cccc(OC(=O)c2cccs2)c1,0,96*,0.5,52*
Cc1cccc(-n2ncc3c(NCCCn4ccnc4)ncnc32)c1,0.1,91*,0.1,90*
CCOc1ccc(S(=O)(=O)N2CCCCCC2)cc1,1,5,0.1,92*
Cc1ccc(S(=O)(=O)Nc2cc(C(C)C)c(O)cc2C)cc1,0.6,36,0.2,84*
CCN(CCCNC(=O)Cn1ncc2c(=O)oc3ccccc3c21)c1cccc(C)c1,0.3,70*,0.4,64*
CCOc1ccc(N(CC)S(=O)(=O)c2ccc3c(c2)n(C)c(=O)c(=O)n3C)cc1,0.6,44,1,-3
COc1ccc(C(=O)Nn2c(SCC(=O)NCc3ccco3)nc3ccccc3c2=O)cc1,0.2,80*,0.9,13
CCOc1ccc(C(=O)NCc2cccnc2)cc1,0.9,8,0.6,44
CC(=O)Nc1cccc(N(C)S(C)(=O)=O)c1,0.8,20,1.1,-13
CCOC(=O)c1c(C)[nH]c(C(=O)OCC(=O)Nc2cc(C)c(Cl)cc2OC)c1C,0.9,12,0.9,6
CCOc1ccc(NC(=S)N(Cc2ccc(N(C)C)cc2)Cc2ccco2)cc1,0.4,63*,0.5,50
C=CCNCC#CCOc1ccc(OC)cc1,0.9,13,0.2,76*
CN(c1ccccc1)S(=O)(=O)c1ccc(C(=O)NCC2CCCO2)cc1 (stereo unspecified),0.6,37,0.9,8
CC(Oc1ccccc1)C(=O)Nc1nc2c(s1)C(=O)CC(C)(C)C2 (stereo unspecified),0.4,61*,0.4,57*
N#Cc1nc(-c2ccccc2)oc1NCc1ccco1,0.3,74*,0.9,13
O=C(/C=C/c1ccccc1)NC(NC(=S)Nc1ccc(Cl)cc1)C(Cl)(Cl)Cl (stereo unspecified),0.3,70*,1,3
O=C(NN1C(=O)c2ccccc2C1=O)C1CCCCC1,1,5,0.9,12
Cc1ccnc(Sc2ccc([N+](=O)[O-])cc2[N+](=O)[O-])n1,1,4,0.2,77*
CCCCCn1c(=O)[nH]c2cc(C(=O)NCc3ccco3)ccc2c1=O,0.7,34,0.8,22
CC1(C)CC2CC(C)(CN2C(=O)C23CCC(C)(C(=O)O2)C3(C)C)C1 (stereo unspecified),0.8,18,0.7,28
COc1ccc(CC(C)N2CCN(c3ccccc3)CC2)cc1OC (stereo unspecified),1.2,-16,0.8,25

# Compound activity deposited in PubChem BioAssay by Sanford-Burnham Center for Chemical Genomics.
